# Legend:
# Test in all cases: DAPPL (digital affinity profiling via proximity ligation, sequencing); 10 mM Tris-HCl pH 7.5, 50 mM NaCl, 1 mM DTT, 4% glycerol, room temperature, 30 min; GST-TFs on glutathione beads, 16-mer random dsDNA library, 0.1% formaldehyde crosslink after washing; high values mean tight binding
# FLI1 = target: T1, FLI1 (Homo sapiens, UniProt Q01543 1-452); conditions: protein: recombinant; tags: N-terminal GST; dsDNA, one strand shown
# T1 sequence: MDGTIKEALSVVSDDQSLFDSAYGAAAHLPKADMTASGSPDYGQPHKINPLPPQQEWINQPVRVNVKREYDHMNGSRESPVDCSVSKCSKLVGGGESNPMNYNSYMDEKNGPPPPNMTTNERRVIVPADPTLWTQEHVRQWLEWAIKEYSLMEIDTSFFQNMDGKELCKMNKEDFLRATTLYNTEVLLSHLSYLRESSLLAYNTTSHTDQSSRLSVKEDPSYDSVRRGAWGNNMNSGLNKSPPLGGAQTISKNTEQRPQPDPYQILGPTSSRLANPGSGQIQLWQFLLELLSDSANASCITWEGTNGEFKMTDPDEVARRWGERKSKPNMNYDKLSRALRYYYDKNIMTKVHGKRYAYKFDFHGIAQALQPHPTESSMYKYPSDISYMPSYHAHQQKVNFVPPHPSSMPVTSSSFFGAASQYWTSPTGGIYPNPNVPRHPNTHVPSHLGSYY
# Summary of the method: (§1)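 Each value of binding signal is a hexamer's read frequency for a factor divided by the same hexamer's frequency in the tag-only sample. Barcoded, bead-captured GST fusions of human transcription factors made in yeast were pooled with that sample and incubated with 200 nmole of a random double-stranded 16-mer DNA library in Tris/NaCl/DTT/glycerol buffer at room temperature for 30 min. Washing, 0.1% formaldehyde crosslinking, proximity ligation, PCR and Illumina NextSeq500 sequencing followed.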
# ELK1 = target: T2, ELK1 (Homo sapiens, UniProt P19419 1-428); conditions: protein: recombinant; tags: N-terminal GST; dsDNA, one strand shown
# T2 sequence: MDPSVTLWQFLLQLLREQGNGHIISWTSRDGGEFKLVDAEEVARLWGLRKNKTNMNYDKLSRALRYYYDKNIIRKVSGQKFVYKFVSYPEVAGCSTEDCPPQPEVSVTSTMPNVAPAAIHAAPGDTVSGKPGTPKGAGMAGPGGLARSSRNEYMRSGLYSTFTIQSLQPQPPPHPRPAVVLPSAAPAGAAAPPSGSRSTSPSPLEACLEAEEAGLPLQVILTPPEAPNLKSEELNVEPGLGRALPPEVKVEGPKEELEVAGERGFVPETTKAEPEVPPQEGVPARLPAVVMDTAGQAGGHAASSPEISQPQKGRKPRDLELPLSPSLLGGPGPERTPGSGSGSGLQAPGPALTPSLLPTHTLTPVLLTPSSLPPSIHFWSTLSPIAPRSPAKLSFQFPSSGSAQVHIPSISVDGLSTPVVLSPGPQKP
# Summary of the method: as §1
# GABPA = target: T3, GABPA (Homo sapiens, UniProt Q06546 1-454); conditions: protein: recombinant; tags: N-terminal GST; dsDNA, one strand shown
# T3 sequence: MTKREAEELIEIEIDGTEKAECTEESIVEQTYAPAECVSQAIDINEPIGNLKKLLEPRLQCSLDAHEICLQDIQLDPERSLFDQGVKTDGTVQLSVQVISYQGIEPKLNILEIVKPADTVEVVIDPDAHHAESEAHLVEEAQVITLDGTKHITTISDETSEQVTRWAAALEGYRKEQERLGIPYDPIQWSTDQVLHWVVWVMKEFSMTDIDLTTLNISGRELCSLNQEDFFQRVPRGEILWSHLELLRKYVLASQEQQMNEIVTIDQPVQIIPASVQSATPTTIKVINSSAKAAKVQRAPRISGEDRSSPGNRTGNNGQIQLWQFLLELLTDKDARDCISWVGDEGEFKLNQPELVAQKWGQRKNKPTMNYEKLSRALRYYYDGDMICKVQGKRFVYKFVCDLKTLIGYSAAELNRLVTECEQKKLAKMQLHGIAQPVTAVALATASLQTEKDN
# Summary of the method: as §1
# ERG = target: T4, ERG (Homo sapiens, UniProt P11308 1-479); conditions: protein: recombinant; tags: N-terminal GST; dsDNA, one strand shown
# T4 sequence: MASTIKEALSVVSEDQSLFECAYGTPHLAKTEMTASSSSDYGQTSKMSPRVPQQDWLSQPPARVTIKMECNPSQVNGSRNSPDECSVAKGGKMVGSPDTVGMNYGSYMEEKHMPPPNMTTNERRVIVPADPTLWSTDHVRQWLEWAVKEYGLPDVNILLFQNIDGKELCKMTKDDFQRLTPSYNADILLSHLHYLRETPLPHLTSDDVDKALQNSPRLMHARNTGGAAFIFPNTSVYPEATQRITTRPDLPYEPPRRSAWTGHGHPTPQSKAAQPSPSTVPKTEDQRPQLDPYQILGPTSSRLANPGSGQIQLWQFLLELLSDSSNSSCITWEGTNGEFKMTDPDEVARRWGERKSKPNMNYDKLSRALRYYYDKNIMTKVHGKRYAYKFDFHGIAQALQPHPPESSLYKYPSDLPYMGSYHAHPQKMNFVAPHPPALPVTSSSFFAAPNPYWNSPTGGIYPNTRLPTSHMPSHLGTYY
# Summary of the method: as §1
# ELF1 = ELF1 (Homo sapiens, UniProt P32519 1-619); conditions: protein: recombinant; tags: N-terminal GST; dsDNA, one strand shown
# Summary of the method: as §1
# EHF = target: T5, EHF (Homo sapiens, UniProt Q9NZC4 1-300); conditions: protein: recombinant; tags: N-terminal GST; dsDNA, one strand shown
# T5 sequence: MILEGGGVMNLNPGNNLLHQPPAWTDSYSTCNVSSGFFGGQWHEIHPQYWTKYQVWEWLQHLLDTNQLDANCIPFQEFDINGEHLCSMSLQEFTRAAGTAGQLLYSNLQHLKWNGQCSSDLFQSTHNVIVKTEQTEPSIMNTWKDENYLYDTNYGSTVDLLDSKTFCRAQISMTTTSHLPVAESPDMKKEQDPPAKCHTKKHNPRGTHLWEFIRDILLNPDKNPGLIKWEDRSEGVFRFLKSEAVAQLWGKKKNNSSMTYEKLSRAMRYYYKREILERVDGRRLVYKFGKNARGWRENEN
# Summary of the method: as §1
# SPI1 = SPI1 (Homo sapiens, UniProt P17947 1-270); conditions: protein: recombinant; tags: N-terminal GST; dsDNA, one strand shown
# Summary of the method: as §1
# SPIB = SPIB (Homo sapiens, UniProt Q01892 1-262); conditions: protein: recombinant; tags: N-terminal GST; dsDNA, one strand shown
# Summary of the method: as §1
# ELK3 = target: T6, ELK3 (Homo sapiens, UniProt P41970 1-407); conditions: protein: recombinant; tags: N-terminal GST; dsDNA, one strand shown
# T6 sequence: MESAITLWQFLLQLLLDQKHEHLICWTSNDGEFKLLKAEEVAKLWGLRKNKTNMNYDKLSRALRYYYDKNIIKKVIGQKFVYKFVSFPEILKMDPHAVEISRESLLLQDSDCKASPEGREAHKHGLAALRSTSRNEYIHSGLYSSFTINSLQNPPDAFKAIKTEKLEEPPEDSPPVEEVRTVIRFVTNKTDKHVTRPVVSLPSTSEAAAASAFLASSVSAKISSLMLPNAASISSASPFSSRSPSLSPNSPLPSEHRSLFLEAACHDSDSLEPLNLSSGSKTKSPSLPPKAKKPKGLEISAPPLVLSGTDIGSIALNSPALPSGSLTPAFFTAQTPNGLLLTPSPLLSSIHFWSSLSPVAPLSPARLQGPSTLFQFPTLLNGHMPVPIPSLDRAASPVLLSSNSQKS
# Summary of the method: as §1
# FEV = target: T7, FEV (Homo sapiens, UniProt Q99581 1-238); conditions: protein: recombinant; tags: N-terminal GST; dsDNA, one strand shown
# T7 sequence: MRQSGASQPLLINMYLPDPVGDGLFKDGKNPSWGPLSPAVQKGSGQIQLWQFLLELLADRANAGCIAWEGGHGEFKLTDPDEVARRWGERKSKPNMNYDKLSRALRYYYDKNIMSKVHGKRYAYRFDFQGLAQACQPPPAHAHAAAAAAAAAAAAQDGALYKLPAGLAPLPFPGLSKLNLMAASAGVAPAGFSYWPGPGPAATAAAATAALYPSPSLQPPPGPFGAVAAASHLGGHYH
# Summary of the method: as §1
# ETV5 = ETV5 (Homo sapiens, UniProt P41161 1-510); conditions: protein: recombinant; tags: N-terminal GST; dsDNA, one strand shown
# Summary of the method: as §1
# HSF1 = HSF1 (Homo sapiens, UniProt Q00613 1-529); conditions: protein: recombinant; tags: N-terminal GST; chain copies: 3; dsDNA, one strand shown
# Summary of the method: as §1
# SPIC = target: T8, SPIC (Homo sapiens, UniProt Q8N5J4 1-248); conditions: protein: recombinant; tags: N-terminal GST; dsDNA, one strand shown
# T8 sequence: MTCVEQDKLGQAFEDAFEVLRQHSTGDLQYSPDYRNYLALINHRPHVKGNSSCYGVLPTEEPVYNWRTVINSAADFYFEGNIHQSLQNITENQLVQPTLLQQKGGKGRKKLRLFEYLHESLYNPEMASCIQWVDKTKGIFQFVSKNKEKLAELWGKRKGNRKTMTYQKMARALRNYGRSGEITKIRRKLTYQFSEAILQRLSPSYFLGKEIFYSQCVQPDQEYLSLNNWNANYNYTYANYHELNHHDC
# Summary of the method: as §1
# ELF4 = ELF4 (Homo sapiens, UniProt Q99607 1-663); conditions: protein: recombinant; tags: N-terminal GST; dsDNA, one strand shown
# Summary of the method: as §1
# ELK4 = target: T9, ELK4 (Homo sapiens, UniProt P28324-2 1-405); conditions: protein: recombinant; tags: N-terminal GST; dsDNA, one strand shown
# T9 sequence: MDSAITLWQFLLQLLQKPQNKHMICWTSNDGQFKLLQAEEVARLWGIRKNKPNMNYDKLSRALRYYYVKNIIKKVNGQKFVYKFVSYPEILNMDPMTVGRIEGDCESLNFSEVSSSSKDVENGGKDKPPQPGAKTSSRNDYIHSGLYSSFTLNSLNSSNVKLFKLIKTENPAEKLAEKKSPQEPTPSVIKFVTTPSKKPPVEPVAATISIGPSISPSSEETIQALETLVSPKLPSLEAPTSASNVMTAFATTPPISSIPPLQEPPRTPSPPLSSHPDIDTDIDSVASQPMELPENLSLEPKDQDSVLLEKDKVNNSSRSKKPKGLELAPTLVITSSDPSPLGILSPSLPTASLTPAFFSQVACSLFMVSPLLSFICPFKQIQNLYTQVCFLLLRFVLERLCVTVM
# Summary of the method: as §1
# ETV2 = target: T10, ETV2 (Homo sapiens, UniProt O00321 1-342); conditions: protein: recombinant; tags: N-terminal GST; dsDNA, one strand shown
# T10 sequence: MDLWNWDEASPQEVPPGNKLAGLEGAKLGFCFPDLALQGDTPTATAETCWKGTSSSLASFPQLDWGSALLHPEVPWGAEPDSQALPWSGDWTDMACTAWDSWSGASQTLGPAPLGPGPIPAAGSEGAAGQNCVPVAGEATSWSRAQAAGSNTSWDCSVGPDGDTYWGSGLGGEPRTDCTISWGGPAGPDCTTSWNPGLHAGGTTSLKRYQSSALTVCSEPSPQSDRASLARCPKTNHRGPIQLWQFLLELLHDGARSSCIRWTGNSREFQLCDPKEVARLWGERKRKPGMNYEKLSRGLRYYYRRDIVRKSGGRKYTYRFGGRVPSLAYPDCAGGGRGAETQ
# Summary of the method: as §1
# ELF3 = target: T11, ELF3 (Homo sapiens, UniProt P78545 1-371); conditions: protein: recombinant; tags: N-terminal GST; dsDNA, one strand shown
# T11 sequence: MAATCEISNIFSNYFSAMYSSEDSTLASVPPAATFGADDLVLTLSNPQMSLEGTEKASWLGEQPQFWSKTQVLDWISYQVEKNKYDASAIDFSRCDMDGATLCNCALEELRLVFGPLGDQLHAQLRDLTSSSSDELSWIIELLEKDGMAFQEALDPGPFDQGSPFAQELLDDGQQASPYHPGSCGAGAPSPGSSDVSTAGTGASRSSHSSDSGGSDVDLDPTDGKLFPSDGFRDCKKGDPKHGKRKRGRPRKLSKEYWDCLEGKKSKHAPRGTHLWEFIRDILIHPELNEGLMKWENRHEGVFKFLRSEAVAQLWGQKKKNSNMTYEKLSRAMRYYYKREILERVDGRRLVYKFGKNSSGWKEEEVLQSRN
# Summary of the method: as §1
# ETV1 = ETV1 (Homo sapiens, UniProt P50549 1-477); conditions: protein: recombinant; tags: N-terminal GST; dsDNA, one strand shown
# Summary of the method: as §1
# Chain of ETV5 (P41161 whole entry): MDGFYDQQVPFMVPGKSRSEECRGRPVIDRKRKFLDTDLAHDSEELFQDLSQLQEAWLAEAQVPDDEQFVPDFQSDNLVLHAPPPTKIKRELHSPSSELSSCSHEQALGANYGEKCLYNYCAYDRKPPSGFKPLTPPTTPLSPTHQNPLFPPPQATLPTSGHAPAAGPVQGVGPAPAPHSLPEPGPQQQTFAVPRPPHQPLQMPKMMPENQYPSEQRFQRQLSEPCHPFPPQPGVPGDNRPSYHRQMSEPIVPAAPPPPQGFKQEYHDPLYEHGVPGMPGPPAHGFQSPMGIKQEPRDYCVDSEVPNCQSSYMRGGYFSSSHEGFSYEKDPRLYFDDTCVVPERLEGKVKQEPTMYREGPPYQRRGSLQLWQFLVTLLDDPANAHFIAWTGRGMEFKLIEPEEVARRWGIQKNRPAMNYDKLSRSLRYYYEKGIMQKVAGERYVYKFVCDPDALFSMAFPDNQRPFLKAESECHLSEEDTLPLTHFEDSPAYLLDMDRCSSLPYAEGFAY
# Chain of HSF1 (Q00613 whole entry): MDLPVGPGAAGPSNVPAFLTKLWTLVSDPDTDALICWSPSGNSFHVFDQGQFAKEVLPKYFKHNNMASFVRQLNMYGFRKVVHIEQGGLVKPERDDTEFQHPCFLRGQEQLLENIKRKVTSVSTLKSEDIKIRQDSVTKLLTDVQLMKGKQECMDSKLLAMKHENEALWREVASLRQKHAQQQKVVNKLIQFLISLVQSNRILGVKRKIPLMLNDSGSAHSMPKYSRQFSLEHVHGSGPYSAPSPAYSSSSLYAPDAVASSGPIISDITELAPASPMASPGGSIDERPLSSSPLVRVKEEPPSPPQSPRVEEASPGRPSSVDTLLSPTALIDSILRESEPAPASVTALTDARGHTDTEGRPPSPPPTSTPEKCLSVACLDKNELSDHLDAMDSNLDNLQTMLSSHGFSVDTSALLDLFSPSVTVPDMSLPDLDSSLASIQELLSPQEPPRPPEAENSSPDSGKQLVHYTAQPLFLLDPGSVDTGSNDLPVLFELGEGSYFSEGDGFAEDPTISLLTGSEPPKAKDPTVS
# Chain of ELF1 (P32519 whole entry): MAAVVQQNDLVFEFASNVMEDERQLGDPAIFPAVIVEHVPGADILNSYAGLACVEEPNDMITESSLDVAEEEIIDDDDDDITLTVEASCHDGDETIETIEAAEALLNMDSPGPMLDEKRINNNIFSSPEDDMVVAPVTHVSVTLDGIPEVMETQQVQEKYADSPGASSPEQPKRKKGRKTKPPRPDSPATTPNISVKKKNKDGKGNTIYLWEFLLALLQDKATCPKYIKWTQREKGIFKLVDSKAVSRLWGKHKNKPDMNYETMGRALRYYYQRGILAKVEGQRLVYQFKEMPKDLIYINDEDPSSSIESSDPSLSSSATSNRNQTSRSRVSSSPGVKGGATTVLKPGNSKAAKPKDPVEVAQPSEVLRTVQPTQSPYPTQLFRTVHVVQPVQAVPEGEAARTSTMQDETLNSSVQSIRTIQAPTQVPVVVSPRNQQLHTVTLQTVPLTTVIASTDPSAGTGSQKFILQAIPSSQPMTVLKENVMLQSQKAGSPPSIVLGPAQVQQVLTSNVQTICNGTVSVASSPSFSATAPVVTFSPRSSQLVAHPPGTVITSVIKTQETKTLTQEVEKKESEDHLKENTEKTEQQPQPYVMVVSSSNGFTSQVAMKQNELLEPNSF
# Chain of ELF4 (Q99607 whole entry): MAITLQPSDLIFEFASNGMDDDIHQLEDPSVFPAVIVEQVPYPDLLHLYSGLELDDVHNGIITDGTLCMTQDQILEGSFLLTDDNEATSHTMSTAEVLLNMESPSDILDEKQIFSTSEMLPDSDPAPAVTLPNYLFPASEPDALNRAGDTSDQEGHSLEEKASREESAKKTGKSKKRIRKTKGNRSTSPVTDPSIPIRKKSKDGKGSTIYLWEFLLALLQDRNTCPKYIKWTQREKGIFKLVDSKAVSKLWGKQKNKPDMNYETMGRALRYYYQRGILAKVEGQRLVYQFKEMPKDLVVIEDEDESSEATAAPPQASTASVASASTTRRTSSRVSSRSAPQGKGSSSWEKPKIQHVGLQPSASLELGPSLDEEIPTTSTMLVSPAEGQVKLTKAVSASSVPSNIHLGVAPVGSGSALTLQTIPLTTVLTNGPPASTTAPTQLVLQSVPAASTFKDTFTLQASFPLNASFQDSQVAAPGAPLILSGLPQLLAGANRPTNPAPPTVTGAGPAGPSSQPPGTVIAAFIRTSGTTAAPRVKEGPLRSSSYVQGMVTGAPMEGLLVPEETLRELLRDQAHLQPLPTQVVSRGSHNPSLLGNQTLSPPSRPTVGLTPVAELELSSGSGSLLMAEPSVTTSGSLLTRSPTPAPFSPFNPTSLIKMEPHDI
# Chain of SPIB (Q01892 whole entry): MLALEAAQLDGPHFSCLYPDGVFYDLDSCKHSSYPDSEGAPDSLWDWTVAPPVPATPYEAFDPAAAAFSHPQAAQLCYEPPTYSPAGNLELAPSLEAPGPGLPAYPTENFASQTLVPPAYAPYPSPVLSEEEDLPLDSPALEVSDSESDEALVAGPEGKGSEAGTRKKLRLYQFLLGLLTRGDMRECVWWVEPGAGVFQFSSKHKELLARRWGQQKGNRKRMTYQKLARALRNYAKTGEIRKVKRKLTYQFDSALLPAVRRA
# Chain of ETV1 (P50549 whole entry): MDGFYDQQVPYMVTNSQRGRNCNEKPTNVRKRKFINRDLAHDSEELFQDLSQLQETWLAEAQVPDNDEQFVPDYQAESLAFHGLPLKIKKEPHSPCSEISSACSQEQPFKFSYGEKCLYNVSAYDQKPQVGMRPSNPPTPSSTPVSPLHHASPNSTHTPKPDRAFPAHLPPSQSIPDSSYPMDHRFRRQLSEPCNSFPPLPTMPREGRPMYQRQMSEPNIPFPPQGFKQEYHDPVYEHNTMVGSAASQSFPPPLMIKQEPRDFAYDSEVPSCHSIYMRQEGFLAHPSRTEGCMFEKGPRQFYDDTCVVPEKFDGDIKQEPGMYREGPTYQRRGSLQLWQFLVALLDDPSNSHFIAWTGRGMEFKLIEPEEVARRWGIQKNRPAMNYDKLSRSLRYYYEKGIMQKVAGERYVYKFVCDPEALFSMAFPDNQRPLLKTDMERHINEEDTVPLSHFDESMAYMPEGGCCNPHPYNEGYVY
sequence,measurement,setting,value
CATTTC,binding signal,FLI1,"1.8 fold enrichment (6-mer frequency, TF over GST control)"
same,binding signal,ELK1,"1.86 fold enrichment (6-mer frequency, TF over GST control)"
same,binding signal,GABPA,"1.64 fold enrichment (6-mer frequency, TF over GST control)"
same,binding signal,ERG,"2.07 fold enrichment (6-mer frequency, TF over GST control)"
same,binding signal,ELF1,"1.63 fold enrichment (6-mer frequency, TF over GST control)"
same,binding signal,EHF,"1.77 fold enrichment (6-mer frequency, TF over GST control)"
same,binding signal,SPI1,"1.97 fold enrichment (6-mer frequency, TF over GST control)"
same,binding signal,SPIB,"1.85 fold enrichment (6-mer frequency, TF over GST control)"
same,binding signal,ELK3,"1.67 fold enrichment (6-mer frequency, TF over GST control)"
same,binding signal,FEV,"2.2 fold enrichment (6-mer frequency, TF over GST control)"
same,binding signal,ETV5,"1.95 fold enrichment (6-mer frequency, TF over GST control)"
same,binding signal,HSF1,"1.13 fold enrichment (6-mer frequency, TF over GST control)"
same,binding signal,SPIC,"1.88 fold enrichment (6-mer frequency, TF over GST control)"
same,binding signal,ELF4,"1.73 fold enrichment (6-mer frequency, TF over GST control)"
same,binding signal,ELK4,"1.66 fold enrichment (6-mer frequency, TF over GST control)"
same,binding signal,ETV2,"1.78 fold enrichment (6-mer frequency, TF over GST control)"
same,binding signal,ELF3,"1.61 fold enrichment (6-mer frequency, TF over GST control)"
same,binding signal,ETV1,"1.84 fold enrichment (6-mer frequency, TF over GST control)"

# Source: PMC7862700, “An all-to-all approach to the identification of sequence-specific readers for epigenetic DNA modifications on cytosine”
